Reference: the supplement of paper PMC12282887
± gives the standard deviation of the averaged measurements.

Key:
Test in all cases: promoter activity interaction Z-score (Lux/OD deviation from empty-vector control); higher = stronger promoter induction by the compound
[1] = test system: E. coli BW25113 acrABp lux reporter
Method in brief: (§1)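 Reporter strains of E. coli BW25113 grew at 37°C in 40 µl LB Lennox in 384-well plates. Readings of OD600 and luminescence were taken every 30 min over 12 h, integrated over 0–8 h (wild type) or 1–9 h (deletion strains), and wells below 10% of the median growth value were excluded. Scores are Z-transformed residuals of growth-normalised luminescence from a fit against a control.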

[2] = test system: E. coli BW25113 micFp lux reporter
Method in brief: as §1

[3] = test system: E. coli BW25113 ompFp lux reporter
Method in brief: as §1

[4] = test system: E. coli BW25113 robp lux reporter
Method in brief: as §1

[5] = test system: E. coli BW25113 soxSp lux reporter
Method in brief: as §1

[6] = test system: E. coli BW25113 tolCp lux reporter
Method in brief: as §1

[7] = 0.064 µg/ml, genetic background: wild type
[8] = 0.064 µg/ml, genetic background: ΔmarA
[9] = 0.064 µg/ml, genetic background: Δrob
[10] = 0.064 µg/ml, genetic background: ΔsoxS
[11] = 0.13 µg/ml, genetic background: wild type
[12] = 0.13 µg/ml, genetic background: ΔmarA
[13] = 0.13 µg/ml, genetic background: Δrob
[14] = 0.13 µg/ml, genetic background: ΔsoxS
[15] = 0.26 µg/ml, genetic background: wild type
[16] = 0.26 µg/ml, genetic background: ΔmarA
[17] = 0.26 µg/ml, genetic background: Δrob
[18] = 0.26 µg/ml, genetic background: ΔsoxS
[19] = 0.51 µg/ml, genetic background: wild type

Compound: C[C@H]1c2cccc(O)c2C(=O)C2=C(O)[C@]3(O)C(=O)C(C(N)=O)=C(O)[C@@H](N(C)C)[C@@H]3[C@@H](O)[C@@H]21 [Doxycycline]
- promoter activity interaction Z-score [1, 7]: 0.468 ± 0.23
- promoter activity interaction Z-score [1, 8]: -0.101 ± 0.52
- promoter activity interaction Z-score [1, 9]: 0.667 ± 0.18
- promoter activity interaction Z-score [1, 10]: 0.902 ± 0.18
- promoter activity interaction Z-score [1, 11]: 1.36 ± 0.11
- promoter activity interaction Z-score [1, 12]: 0.0555 ± 0.26
- promoter activity interaction Z-score [1, 13]: 2.17 ± 0.61
- promoter activity interaction Z-score [1, 14]: 2.67 ± 1.3
- promoter activity interaction Z-score [1, 15]: 3.4 ± 0.4
- promoter activity interaction Z-score [1, 16]: -0.561 ± 0.26
- promoter activity interaction Z-score [1, 17]: 3.18 ± 0.3
- promoter activity interaction Z-score [1, 18]: 3.94 ± 0.66
- promoter activity interaction Z-score [2, 7]: 1.47 ± 0.83
- promoter activity interaction Z-score [2, 8]: 0.45 ± 0.069
- promoter activity interaction Z-score [2, 9]: -0.0978 ± 0.028
- promoter activity interaction Z-score [2, 10]: 0.831 ± 0.11
- promoter activity interaction Z-score [2, 11]: 2.59 ± 0.24
- promoter activity interaction Z-score [2, 12]: 0.672 ± 0.35
- promoter activity interaction Z-score [2, 13]: 0.226 ± 0.065
- promoter activity interaction Z-score [2, 14]: 2.53 ± 0.24
- promoter activity interaction Z-score [2, 15]: 1.58 ± 0.61
- promoter activity interaction Z-score [2, 16]: 1.02 ± 0.22
- promoter activity interaction Z-score [2, 17]: -0.177 ± 0.23
- promoter activity interaction Z-score [2, 18]: 2.84 ± 1.2
- promoter activity interaction Z-score [2, 19]: -0.656 ± 0.6
- promoter activity interaction Z-score [3, 7]: 2.17 ± 0.36
- promoter activity interaction Z-score [3, 8]: 2.03 ± 0.54
- promoter activity interaction Z-score [3, 9]: 2.36 ± 0.68
- promoter activity interaction Z-score [3, 10]: 2.91 ± 0.58
- promoter activity interaction Z-score [3, 11]: 2.54 ± 0.84
- promoter activity interaction Z-score [3, 12]: 1.92 ± 0.47
- promoter activity interaction Z-score [3, 13]: 2.05 ± 0.15
- promoter activity interaction Z-score [3, 14]: 3.33 ± 0.7
- promoter activity interaction Z-score [3, 15]: 0.914 ± 0.97
- promoter activity interaction Z-score [3, 16]: -0.13 ± 1.5
- promoter activity interaction Z-score [3, 17]: -1.55 ± 0.46
- promoter activity interaction Z-score [3, 18]: 2.96 ± 1.1
- promoter activity interaction Z-score [4, 7]: 0.541 ± 0.37
- promoter activity interaction Z-score [4, 8]: 0.726 ± 0.57
- promoter activity interaction Z-score [4, 9]: 0.325 ± 0.7
- promoter activity interaction Z-score [4, 10]: 1.37 ± 0.15
- promoter activity interaction Z-score [4, 11]: -0.332 ± 0.71
- promoter activity interaction Z-score [4, 12]: -0.921 ± 0.38
- promoter activity interaction Z-score [4, 13]: -0.263 ± 1.5
- promoter activity interaction Z-score [4, 14]: 0.43 ± 1.4
- promoter activity interaction Z-score [4, 15]: -1.3 ± 0.03
- promoter activity interaction Z-score [4, 16]: -1.65 ± 0.046
- promoter activity interaction Z-score [4, 17]: -2.35 ± 0.43
- promoter activity interaction Z-score [4, 18]: -1.67 ± 0.45
- promoter activity interaction Z-score [4, 19]: -0.891 ± 0.46
- promoter activity interaction Z-score [5, 7]: 0.306 ± 0.015
- promoter activity interaction Z-score [5, 8]: 0.57 ± 0.091
- promoter activity interaction Z-score [5, 9]: 0.328 ± 0.17
- promoter activity interaction Z-score [5, 10]: 0.664 ± 0.32
- promoter activity interaction Z-score [5, 11]: 0.688 ± 0.29
- promoter activity interaction Z-score [5, 12]: 0.899 ± 0.1
- promoter activity interaction Z-score [5, 13]: 0.658 ± 0.49
- promoter activity interaction Z-score [5, 14]: 1.87 ± 0.49
- promoter activity interaction Z-score [5, 15]: 1.52 ± 0.49
- promoter activity interaction Z-score [5, 16]: 2.111 ± 0.021
- promoter activity interaction Z-score [5, 17]: 0.693 ± 0.49
- promoter activity interaction Z-score [5, 18]: 2.44 ± 1
- promoter activity interaction Z-score [5, 19]: 1.1 ± 0.16
- promoter activity interaction Z-score [6, 7]: 0.271 ± 0.51
- promoter activity interaction Z-score [6, 8]: 1.62 ± 0.076
- promoter activity interaction Z-score [6, 9]: -0.121 ± 0.96
- promoter activity interaction Z-score [6, 10]: 0.793 ± 0.57
- promoter activity interaction Z-score [6, 11]: 0.44 ± 0.19
- promoter activity interaction Z-score [6, 12]: 0.772 ± 1.2
- promoter activity interaction Z-score [6, 13]: 0.309 ± 0.4
- promoter activity interaction Z-score [6, 14]: 2.09 ± 0.67
- promoter activity interaction Z-score [6, 15]: 0.167 ± 0.028
- promoter activity interaction Z-score [6, 16]: 0.714 ± 0.019
- promoter activity interaction Z-score [6, 17]: 2.36 ± 3.6
- promoter activity interaction Z-score [6, 18]: 2.12 ± 1
- promoter activity interaction Z-score [6, 19]: 0.561 ± 1.1
